Measurements taken from PubChem BioAssay AID1209 (Sanford-Burnham Center for Chemical Genomics, 2008).
Screen size: about 190,000 compounds; about 810 (0.43%) were called active. The list comes from a sample in which actives are over-represented; it also holds similar structures and randomly drawn compounds. Values without a mark were called inactive. Cut-off read from the data, not from the text of the source: active = inhibition above about 50%; inactive = the rest.

These molecules were tested against Mannose-6-phosphate isomerase (Homo sapiens) (UniProt P34949) (assay: MPI enzyme activity inhibition – biochemical, fluorescence intensity, coupled assay, primary screen (AID 1209;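 note: plate controls were DMSO vehicle for no effect and wells lacking substrate for full effect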)). Settings: purified PMI enzyme, at 20 µM, active compounds read high.
Sequence of Mannose-6-phosphate isomerase (Homo sapiens) (P34949 whole entry, looked up): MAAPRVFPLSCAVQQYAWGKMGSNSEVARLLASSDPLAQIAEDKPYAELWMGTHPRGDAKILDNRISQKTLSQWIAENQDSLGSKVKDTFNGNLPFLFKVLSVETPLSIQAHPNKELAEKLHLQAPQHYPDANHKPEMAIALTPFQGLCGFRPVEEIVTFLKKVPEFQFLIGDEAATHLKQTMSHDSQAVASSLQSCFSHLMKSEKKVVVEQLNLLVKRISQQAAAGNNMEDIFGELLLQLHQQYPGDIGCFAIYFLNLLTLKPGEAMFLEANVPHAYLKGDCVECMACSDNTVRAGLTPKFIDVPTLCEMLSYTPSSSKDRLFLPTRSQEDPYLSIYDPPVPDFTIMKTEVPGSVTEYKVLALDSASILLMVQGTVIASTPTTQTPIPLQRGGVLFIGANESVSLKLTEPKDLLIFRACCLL

In order of falling inhibition:
1. O=c1c2ccccc2sn1-c1ccc(S(=O)(=O)N2CCCC2)cc1  42.4%
2. Cc1ccc(NS(=O)(=O)c2cc(NC(=O)c3ccc4c(c3)NC(=O)CS4)ccc2C)c(C)c1  41.1%
3. CCN(CC)c1ccc(C=Nc2ccccc2C)c(O)c1  27.1%
4. CCN1CCN(C(=O)C(C)Nc2cc(Cl)c(OC)cc2OC)CC1 (configuration not stated)  26.6%
5. Cc1nn(-c2cc(N3CCCCC3)ccc2N)c(=O)c2ccccc12  25.5%
6. CCCCNS(=O)(=O)c1ccc(NC(=O)C(Sc2ccccc2)c2ccccc2)cc1 (configuration not stated)  23.4%
7. Cc1ccc(O)c(C=Nc2cc(C)ccc2O)c1  23.1%
8. COc1ccc(NC(=O)c2c(F)cccc2F)cc1S(=O)(=O)Nc1ccc(Br)cc1  19.4%
9. CCc1ccc(O)c(N=Cc2cccc(C)c2O)c1  18.5%
10. CSCC[C@H](NC(=O)c1cc([N+](=O)[O-])ccc1Cl)c1nc2ccccc2[nH]1  16.7%
11. COc1cc(/C=N/N=C(/N)c2nonc2N)cc(Br)c1OCc1cccc(C)c1  16.3%
12. O=C(Nc1cccc(S(=O)(=O)Nc2ccc(Cl)cc2)c1)c1ccc(Cl)nc1  15.9%
13. CSc1ccc(/C=C/C(=O)c2ccc(NC(=O)Cc3ccccc3)cc2)cc1  15.3%
14. Cn1c(N=Nc2ccc(N3CCOCC3)cc2)[n+](C)c2ccccc21  15.1%
15. Oc1c(/C=N/c2ncn[nH]2)ccc2ccccc12  14.9%
16. CSc1ccc(/C=N/n2c(Cc3ccc(Br)cc3)n[nH]c2=S)cc1  14.5%
17. CC(=O)Oc1ccc2c(=O)c(N3C(=O)c4ccccc4C3=O)c(C)oc2c1C  14.5%
18. O=C(Cc1ccc(Cl)cc1Cl)NCC1(N2CCOCC2)CCCCC1  14.5%
19. COc1ccc(NS(=O)(=O)c2cc(NC(=O)c3ccc(F)cc3)ccc2OC)cc1  14.1%
20. Cc1c(Br)c(=O)oc2c(Br)c(O)c(O)cc12  12.8%
21. COc1ccc(NC(=O)c2cccc(S(=O)(=O)Nc3ccc(Br)cc3)c2)cn1  12.5%
22. O=C(NCC(=O)N(Cc1cccs1)C(C(=O)NC1CCCCC1)c1ccco1)c1ccco1 (configuration not stated)  11%
23. Cc1c([N+](=O)[O-])ccc(S(=O)(=O)N2CCC(C(N)=O)CC2)c1C  10.6%
24. Cc1ccc(C)n1-c1cc(S(=O)(=O)N2CCOCC2)ccc1N1CCCC1  9.8%
25. CN(Cc1ccccc1)C(=O)COC(=O)c1ccc(Cl)c(N)c1  9.3%
26. Cc1oc2cc(O)ccc2c(=O)c1Oc1ccccc1  9.2%
27. O=S(=O)(c1ccc2c(c1)oc1ccccc12)N1CCOCC1  9.1%
28. O=C(c1ccc(F)cc1)N1CCN2C(=O)c3ccccc3C12c1ccc(Cl)cc1 (configuration not stated)  8.3%
29. CCOC(=O)Cc1csc(NC(=O)c2c(O)c3ccccc3n(C)c2=O)n1  7.5%
30. Cc1ccc(S(=O)(=O)/N=C(/c2ccc(F)cc2)N2CCCC2)cc1  7.2%
31. CC(=O)c1ccc(N(C(=O)c2ccco2)C(C(=O)NC2CCCC2)c2ccc(N3CCOCC3)cc2)cc1 (configuration not stated)  6.3%
32. Cc1cc(C)n(C(=O)c2ccncc2)n1  6.1%
33. CCn1c(=Nc2ccc(N3CCOCC3)cc2)ccc2ccccc21  6%
34. Cc1ccc(NS(=O)(=O)c2cc(C(=O)Nc3cccc(N(C)S(C)(=O)=O)c3)ccc2C)c(C)c1  5.7%
35. OC(CNCc1ccccc1Cl)C(F)(F)F (configuration not stated)  5.4%
36. COc1cccc2cc(C(C)N(CCCN3CCOCC3)C(=S)Nc3cccc(C)c3)oc12 (configuration not stated)  5.2%
37. COc1ccc(F)cc1C(=O)C1CCCN(C(=O)C2=C(C)OCCO2)C1 (configuration not stated)  5.1%
38. CCCCCCC1CC(=O)NC(=S)N1 (configuration not stated)  4.8%
39. CCN(CC)CCNC(=O)C1CCC(=O)N1CCc1ccccc1 (configuration not stated)  4.7%
40. COc1ccc(CNC(=O)c2cccc3c2C(=O)N(Cc2cccnc2)C3)cc1  4.4%
41. CCCCn1c(SCC(=O)OCC)nc2c1c(=O)[nH]c(=O)n2C  3.6%
42. CCOC(=O)Cc1csc(NC(=O)c2c(-c3ccccc3)noc2C)n1  2.9%
43. O=C1CCC([N+](=O)[O-])C(c2ccccc2Cl)N1 (configuration not stated)  2.8%
44. COc1ccc(-n2ncc3c(=O)n(Cc4c(F)cccc4Cl)cnc32)cc1  1.8%
45. O=c1c2ccccc2oc2nc(-c3ccco3)n(-c3ccccc3)c(=O)c12  1.3%
46. Cc1c(Cc2ccccc2)c(=O)oc2c(CN(C)C)c(O)c(Cl)cc12  1.2%
47. COC(=O)c1ccc2c(=O)n(-c3ccccc3)c(=S)[nH]c2c1  0.9%
48. COc1ccc2c(C)c(Cc3ccccc3)c(=O)oc2c1OC  0.7%
49. Cc1cc(=O)c2cc(Br)ccc2[nH]1  0.3%
50. CCn1cc(C2=NCCO2)c2ccccc21  0.2%
51. CCCCCn1c(SCC(=O)OC)nc2c1c(=O)[nH]c(=O)n2C  0.2%
52. CCOc1cc(/C=N/O)ccc1OCc1ccc(F)cc1  -0.3%
53. COc1ccc(NC(=O)C(C)Oc2ccc(/C(C)=N\O)cc2)cc1 (configuration not stated)  -0.3%
54. CCCCCN(C(=O)NC(=O)Nc1nncs1)S(C)(=O)=O  -0.4%
55. CCn1c(NCc2ccccn2)nc2c1c(=O)n(C)c(=O)n2C  -0.4%
56. CCOC(=O)C1CCN(C(=O)CC(C)c2ccccc2)CC1 (configuration not stated)  -0.6%
57. CCN(CC)c1ccc(C=Nc2ccc(C)cc2C)c(O)c1  -0.7%
58. O=C(O)c1cc(S(=O)(=O)N2CCOCC2)ccc1N1CCOCC1  -1%
59. N#C/C(C(=O)N1CCCCC1)=C1/N=C(N)c2ccccc21  -1.3%
60. COc1ccccc1N1CCN(C(=O)c2ccc(CSc3ccccc3)cc2)CC1  -1.4%
61. CN(C)c1ncccc1-c1nc2ccccc2s1  -2.6%
62. O=C(Cc1ccccc1)Nc1ccccc1C(=O)O  -3%
63. Nc1ccc(N2CCCCCC2)cc1  -3.3%
64. CC1CC1C(=O)Nc1cc(S(=O)(=O)N2CCOCC2)ccc1N1CCCC1 (configuration not stated)  -3.9%
65. O=C1CCC([N+](=O)[O-])C(c2cccc(Cl)c2Cl)N1 (configuration not stated)  -4.8%
66. Cc1ccc(O)c(CP(=O)(c2ccccc2)c2ccccc2)c1  -4.9%
67. CC(C)NC(=O)c1onc(CSc2ccc(F)cc2)c1C(=O)O  -5.1%
68. O=C(CSc1nc2ccccc2c(=O)[nH]1)c1ccc(O)cc1O  -5.9%
69. Cc1n[nH]c(=S)n1/N=C/c1ccc(OCc2ccc(Cl)cc2)cc1  -6.8%
70. N#Cc1ccc(OCC(=O)NCCc2ccc(S(N)(=O)=O)cc2)cc1  -7%
71. CN(C)CCCN(C(=O)COc1ccc(Cl)cc1)c1nc2ccc(F)cc2s1  -8%
72. Cc1ccc2nc(N(CCCN(C)C)C(=O)COc3ccc(Cl)cc3)sc2c1  -9.9%
73. O=C(COC(=O)c1ccc(Cl)nc1)c1ccc2c(c1)OCCO2  -10.6%
74. Cc1ccc(P(=O)(CO)c2ccc(C)cc2)cc1  -12%
75. O=c1c2c([nH]c3ccc(Br)cc13)CCCC2  -15.1%
76. COC(=O)c1ccc2c(=O)n(-c3ccccc3F)c(=S)[nH]c2c1  -15.3%
77. Cc1c(Br)c(=O)oc2c(Br)c(O)ccc12  -26.1%
78. Oc1c(/C=N/Nc2cccc3cccnc23)ccc2ccccc12  -30.2%
79. Cc1ccc(NS(=O)(=O)c2cc(C(=O)O)ccc2Cl)c(C)c1  -31.1%
80. O=C(/C=C/c1ccc([N+](=O)[O-])cc1)N(c1ccccn1)C1CCCCC1  -38.1%

For `Nc1ccc(N2CCCCC2)cc1N1CCCCC1`, the inhibition was 61.7% (active).
For `Cc1cc(C)c2sc(N(CCCN(C)C)C(=O)COc3ccc(Cl)cc3)nc2c1`, the inhibition was 50.2% (active).
For `O=C1CSc2ccc(C(=O)Nc3cccc(S(=O)(=O)Nc4ccc(Br)cc4)c3)cc2N1`, the inhibition was 62.8% (active).
For `COc1ccc(NC(=O)c2ccc3c(c2)NC(=O)CS3)cc1S(=O)(=O)Nc1ccc(Br)cc1`, the inhibition was 54.5% (active).
`Cc1ccc(NS(=O)(=O)c2cc(NC(=O)c3ccc4c(c3)NC(=O)CS4)ccc2Cl)c(C)c1` was tested, and the inhibition was 59.3% (active).
`COC(=O)c1ccc(C(=O)OC)c(-n2c(=O)c3ccccc3c3ccccc3c2=O)c1` was tested, and the inhibition was 80.2% (active).
`O=C1CCC([N+](=O)[O-])C(c2cccc3ccccc23)N1` (configuration not stated) was tested, and the inhibition was 101% (active).
With `O=c1ccc2cc3c([nH]c4ccc(Br)cc43)oc-2c1O` the inhibition was 70.2% (active).
In the case of `S=c1[nH]nc(Cc2ccc(Br)cc2)n1/N=C/c1ccc(Cl)cc1`, the inhibition was 51.1% (active).
With `Cn1c(=Nc2ccc(N3CCOCC3)cc2)ccc2ccccc21` the inhibition was 78.4% (active).
In the case of `Oc1c(C=Nc2cccc3nsnc23)ccc2ccccc12`, the inhibition was 70.7% (active).
For `O=c1oc2c(O)c(O)cc3c(=O)oc4c(O)c(O)cc1c4c23`, the inhibition was 67.5% (active).
`Cc1c(Cc2ccccc2)c(=O)oc2c(O)c(O)ccc12` was tested, and the inhibition was 77.6% (active).
In the case of `O=c1c2ccccc2sn1-c1cc(S(=O)(=O)N2CCOCC2)ccc1N1CCCC1`, the inhibition was 92.7% (active).
`O=c1c2ccccc2sn1-c1cc(S(=O)(=O)N2CCOCC2)ccc1N1CCOCC1` was tested, and the inhibition was 104% (active).
`Cc1ccccc1N=Cc1cccc(O)c1O` was tested, and the inhibition was 74.1% (active).
`CCCCCCn1c(SCC(=O)OC)nc2c1c(=O)[nH]c(=O)n2C` was tested, and the inhibition was 54% (active).
